According to PubChem BioAssay (Tox21):
Values without a mark were called inactive. Inconclusive results are not listed. Active and inactive are the calls of the source. Calls follow the shape of the full dose curve.

Each molecule was assayed against Acetylcholinesterase (Homo sapiens) (UniProt P22303) (assay: Acetylcholinesterase (AChE) small molecule antagonists: colormetric cell-based qHTS assay (AID 1347395; also: nearly all actives have a fitted effect of over 30% in size)). Conditions: SH-SY5Y cells AChE activity, colorimetric (Ellman); series mostly up to 115 µM; activity, negative = inhibition: at the top concentration.
In short: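 After overnight attachment at 37 C, SH-SY5Y cells get 30 min compound exposure; detection cocktail (acetylthiocholine, DTNB) then incubates 90 min at 37 C, and absorbance reflects AChE-generated thiocholine.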
% is scaled to controls: 0 for no effect and ±100 for the full control effect.

Acetylcholinesterase (Homo sapiens), sequence (P22303 whole entry, looked up): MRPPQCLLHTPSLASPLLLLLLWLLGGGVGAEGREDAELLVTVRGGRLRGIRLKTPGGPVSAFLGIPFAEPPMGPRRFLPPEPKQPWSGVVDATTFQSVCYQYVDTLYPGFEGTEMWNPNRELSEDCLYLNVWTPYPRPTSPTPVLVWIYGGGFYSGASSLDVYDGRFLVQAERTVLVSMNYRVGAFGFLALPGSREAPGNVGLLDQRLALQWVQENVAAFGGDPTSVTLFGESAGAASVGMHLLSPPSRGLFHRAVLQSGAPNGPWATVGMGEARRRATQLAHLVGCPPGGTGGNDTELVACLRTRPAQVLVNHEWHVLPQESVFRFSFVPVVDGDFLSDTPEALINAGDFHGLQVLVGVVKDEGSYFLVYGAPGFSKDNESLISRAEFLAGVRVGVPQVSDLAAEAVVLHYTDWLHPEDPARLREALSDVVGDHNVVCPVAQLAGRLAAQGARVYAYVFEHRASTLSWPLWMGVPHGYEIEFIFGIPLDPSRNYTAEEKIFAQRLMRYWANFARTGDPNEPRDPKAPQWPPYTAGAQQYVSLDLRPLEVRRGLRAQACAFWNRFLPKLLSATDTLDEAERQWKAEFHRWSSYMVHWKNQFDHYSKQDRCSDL

SMILES | Potency | activity, negative = inhibition
CCO[Si](CCCNC(N)=O)(OCC)OCC | inactive | –
CCCCCCCC/C=C\CCCCCCCC(=O)OC | – | -3.28%
CC1OC1C1CCC2(C)OC2C1 (stereo not given) | – | -2%
CO[Si](OC)(OC)c1ccccc1 | – | -0.0405%
CN(CCOc1ccc(CC2SC(=O)NC2=O)cc1)c1ccccn1 (stereo not given) | inactive | –
CC(C)(C)C1CCC(O)CC1 (stereo not given) | inactive | –
FC(F)(F)C(F)(F)C(F)(F)C(F)(F)C(F)(F)C(F)(F)C(F)(F)C(F)(F)C(F)(F)C(F)(F)F | – | 0.771% [at 10.5 µM]
CCc1cccc(C)c1N(C(=O)CS(=O)(=O)O)C(C)COC (stereo not given) | – | 0.798%
COc1ccc(CCC(C)=O)cc1 | inactive | –
C[C@]1(Cn2ccnn2)[C@H](C(=O)O)N2C(=O)C[C@H]2S1(=O)=O | – | -1.82% [at 52.9 µM]
COC(=O)C1=C(C)NC(C)=C(C(=O)OCC(C)C)C1c1ccccc1[N+](=O)[O-] (stereo not given) | inactive | –
CCCC(CCC)(C(=O)OCC)C(=O)OCC | – | -1.77% [at 52.9 µM]
O=C(NCCCN1CCOCC1)c1ccc(Cl)cc1 | – | 0.604% [at 52.9 µM]
CCOC(=O)CCCCCCCCC(=O)OCC | – | -1.68%
OC[C@@H](O)C(O)[C@@H](O)CO (stereo not given in full) | – | 2.85%
COc1c2ccoc2cc2oc(=O)ccc12 | inactive | –
CN(C)[C@@H]1C(=O)C(C(=O)NCN2CCCC2)=C(O)[C@@]2(O)C(=O)C3=C(O)c4c(O)cccc4[C@@](C)(O)C3C[C@@H]12 (stereo not given in full) | – | 1.6% [at 52.9 µM]
CCCCC(CC)COCC1CO1 (stereo not given) | inactive | –
CCN1CCN(c2cc(-c3ccc(F)cc3)c3c(n2)CCCCCC3)CC1 | – | 2.78% [at 23.6 µM]
O=C(OCCOCCOC(=O)c1ccccc1)c1ccccc1 | inactive | –

SMILES | Potency | activity, negative = inhibition
CC(C)CC(C)CC(O)CC(C)C (stereo not given) | inactive | –
Nc1c(I)cc(I)c(C(=O)N(CCC(=O)O)c2ccccc2)c1I | – | 1.85% [at 52.9 µM]
CC(CCC(=O)O)C(=O)O (stereo not given) | – | 1.32%
Nc1nc2c(ncn2COCCO)c(=O)[nH]1 | – | -0.0347% [at 52.9 µM]
Cc1ccc(C)c([N+](=O)[O-])c1 | – | 2.95%
C=COCC(C)C | – | 2.79%
O=C(O)c1ccc(S(=O)(=O)O)cc1C(=O)O | – | 0.516%
Cc1ccccc1Br | – | 2.27%
CC(CC(C#N)(c1ccccc1)C(C)C)N(C)C (stereo not given) | – | -2.63% [at 52.9 µM]
CCCc1ccc(O)cc1 | – | 1.58%
CC1=C(C(=O)OC(C)C)C(c2cccc([N+](=O)[O-])c2)C(C(=O)OC2CN(C(c3ccccc3)c3ccccc3)C2)=C(N)N1 (stereo not given) | – | 0.841% [at 52.9 µM]
O=[N+]([O-])c1ccccc1CCO | – | 4.43%
CO[C@@]1(NC(=O)CSCC#N)C(=O)N2C(C(=O)O)=C(CSc3nnnn3C)CS[C@@H]21 | – | -3.03% [at 52.9 µM]
CC(C)Cn1cnc2c1c(=O)n(C)c(=O)n2C | – | 1.01% [at 52.9 µM]
CC(CCc1ccccc1)NCC(O)c1ccc(O)c(C(N)=O)c1 (stereo not given) | – | -1.62%
OC[C@H]1O[C@@H](n2cnc3c(=S)nc[nH]c32)[C@H](O)[C@@H]1O | – | 1.1% [at 52.9 µM]
C[Si](NC1CCCCC1)(NC1CCCCC1)NC1CCCCC1 | – | 3.41%
C[C@@H]1C[C@H]2[C@@H]3CCC4=CC(=O)C=C[C@]4(C)[C@@]3(F)[C@@H](O)C[C@]2(C)[C@H]1C(=O)CO | – | 2.35% [at 52.9 µM]
CN(C)C=O | inactive | –
CC1(C)CC(N)CC(C)(CN)C1 (stereo not given) | inactive | –

Each molecule was assayed against Acetylcholinesterase (Homo sapiens) (UniProt P22303) (assay: Acetylcholinesterase (AChE) small molecule antagonists: enzyme-based qHTS assay (AID 1347397; also: nearly all actives have a fitted effect of over 55% in size)). Conditions: Potency: AChE enzyme activity inhibition; outcome: AChE enzyme activity inhibition; series mostly up to 115 µM; activity change, negative = inhibition: at the top concentration.
In short: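 Absorbance-based detection of thiocholine with DTNB served as the read-out. Recombinant human AChE was exposed to compound for 30 min at RT before a 10 min RT incubation with acetylthiocholine.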

SMILES | Potency | activity change, negative = inhibition
CCO[Si](CCCNC(N)=O)(OCC)OCC | inactive | –
CCCCCCCC/C=C\CCCCCCCC(=O)OC | – | -1.91%
CC1OC1C1CCC2(C)OC2C1 (stereo not given) | – | 1.15%
CO[Si](OC)(OC)c1ccccc1 | – | -0.527%
CN(CCOc1ccc(CC2SC(=O)NC2=O)cc1)c1ccccn1 (stereo not given) | inactive | –
CC(C)(C)C1CCC(O)CC1 (stereo not given) | inactive | –
FC(F)(F)C(F)(F)C(F)(F)C(F)(F)C(F)(F)C(F)(F)C(F)(F)C(F)(F)C(F)(F)C(F)(F)F | – | 1.63% [at 10.5 µM]
CCc1cccc(C)c1N(C(=O)CS(=O)(=O)O)C(C)COC (stereo not given) | – | 0.954%
COc1ccc(CCC(C)=O)cc1 | inactive | –
C[C@]1(Cn2ccnn2)[C@H](C(=O)O)N2C(=O)C[C@H]2S1(=O)=O | – | 0.535% [at 53 µM]
COC(=O)C1=C(C)NC(C)=C(C(=O)OCC(C)C)C1c1ccccc1[N+](=O)[O-] (stereo not given) | inactive | –
CCCC(CCC)(C(=O)OCC)C(=O)OCC | – | -0.54% [at 53 µM]
O=C(NCCCN1CCOCC1)c1ccc(Cl)cc1 | – | -0.0051% [at 53 µM]
CCOC(=O)CCCCCCCCC(=O)OCC | – | 0.658%
OC[C@@H](O)C(O)[C@@H](O)CO (stereo not given in full) | – | 0.136%
COc1c2ccoc2cc2oc(=O)ccc12 | inactive | –
CN(C)[C@@H]1C(=O)C(C(=O)NCN2CCCC2)=C(O)[C@@]2(O)C(=O)C3=C(O)c4c(O)cccc4[C@@](C)(O)C3C[C@@H]12 (stereo not given in full) | – | 0.81% [at 53 µM]
CCCCC(CC)COCC1CO1 (stereo not given) | inactive | –
CCN1CCN(c2cc(-c3ccc(F)cc3)c3c(n2)CCCCCC3)CC1 | – | 1.01% [at 23.6 µM]
O=C(OCCOCCOC(=O)c1ccccc1)c1ccccc1 | inactive | –

SMILES | Potency | activity change, negative = inhibition
CC(C)CC(C)CC(O)CC(C)C (stereo not given) | inactive | –
Nc1c(I)cc(I)c(C(=O)N(CCC(=O)O)c2ccccc2)c1I | – | -0.222% [at 53 µM]
CC(CCC(=O)O)C(=O)O (stereo not given) | – | -0.545%
Nc1nc2c(ncn2COCCO)c(=O)[nH]1 | – | 3.8% [at 53 µM]
Cc1ccc(C)c([N+](=O)[O-])c1 | – | 0.136%
C=COCC(C)C | – | -0.0036%
O=C(O)c1ccc(S(=O)(=O)O)cc1C(=O)O | – | 1.61%
Cc1ccccc1Br | – | -2.04%
CC(CC(C#N)(c1ccccc1)C(C)C)N(C)C (stereo not given) | – | 0.693% [at 53 µM]
CCCc1ccc(O)cc1 | – | 0%
CC1=C(C(=O)OC(C)C)C(c2cccc([N+](=O)[O-])c2)C(C(=O)OC2CN(C(c3ccccc3)c3ccccc3)C2)=C(N)N1 (stereo not given) | – | -1.22% [at 53 µM]
O=[N+]([O-])c1ccccc1CCO | – | -0.142%
CO[C@@]1(NC(=O)CSCC#N)C(=O)N2C(C(=O)O)=C(CSc3nnnn3C)CS[C@@H]21 | – | 2.03% [at 53 µM]
CC(C)Cn1cnc2c1c(=O)n(C)c(=O)n2C | – | -0.265% [at 53 µM]
CC(CCc1ccccc1)NCC(O)c1ccc(O)c(C(N)=O)c1 (stereo not given) | – | 0.412%
OC[C@H]1O[C@@H](n2cnc3c(=S)nc[nH]c32)[C@H](O)[C@@H]1O | – | 1.01% [at 53 µM]
C[Si](NC1CCCCC1)(NC1CCCCC1)NC1CCCCC1 | – | -0.393%
C[C@@H]1C[C@H]2[C@@H]3CCC4=CC(=O)C=C[C@]4(C)[C@@]3(F)[C@@H](O)C[C@]2(C)[C@H]1C(=O)CO | – | -0.344% [at 53 µM]
CN(C)C=O | inactive | –
CC1(C)CC(N)CC(C)(CN)C1 (stereo not given) | inactive | –
